This note sets out measurements from PubChem BioAssay (Tox21).

Assay [1] in a line: Human pregnane X receptor (PXR) small molecule agonists, qHTS cell viability counter screen (AID 1346977). Further: nearly all actives have a fitted effect of over 50% in size. Further: potency means the concentration at half of the fitted maximal effect. A digest of the protocol: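 Viability counter screen: CellTiter-Fluor signal in PXR-Luc HepG2 cells, 24hr compound exposure, 37C, 5% CO2.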
A general note: Quantitative high-throughput screening tests each substance at several concentrations.

Assay [2] can be described thus: Caspase-3/7 induction in HepG2 cells by small molecules, qHTS assay (AID 1346978). Further: nearly all actives have a fitted effect of over 15% in size. Further: potency means the concentration at half of the fitted maximal effect. The essentials:
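Wild-type HepG2 cells (2,000/well) were settled 5 h at 37 C, 5% CO2, then exposed to compounds in DMSO for 17 h. Caspase-3/7 activity was read by luminescence 30 min after adding Caspase-Glo 3/7 reagent at room temperature.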

A short description of assay [3]: Caspase-3/7 induction in CHO-K1 cells by small molecules, qHTS cell viability counter screen (AID 1346979). Further: potency means the concentration at half of the fitted maximal effect; nearly all actives have a fitted effect of over 35% in size. A digest of the protocol: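 Viability readout by fluorescence (CellTiter-Fluor) on wild-type CHO-K1 cells exposed for 16hr at 37C and 5% CO2 to compounds delivered in DMSO; reagent incubated 1hr before reading.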
Assay [4] can be described thus: Caspase-3/7 induction in HepG2 cells by small molecules, qHTS cell viability counter screen (AID 1346981). Further: nearly all actives have a fitted effect of over 30% in size. Further: potency means the concentration at half of the fitted maximal effect. The essentials: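 Counter screen for cytotoxicity: HepG2 exposed 16 hr to compounds, then CellTiter-Fluor viability signal (fluorescence, 1 hr reagent incubation).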
The target of assay [5] is Nuclear receptor subfamily 1 group I member 2 (Homo sapiens) (UniProt O75469). Put plainly: Human pregnane X receptor (PXR) small molecule agonists, qHTS assay (AID 1346982). Further: potency means the concentration at half of the fitted maximal effect; nearly all actives have a fitted effect of over 35% in size. A digest of the protocol: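 Luminescence (ONE-Glo, 30 min RT) after 24 hr compound exposure of PXR-Luc HepG2 cells; cells rested 5 hr post-plating in 5% charcoal-stripped FBS medium.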
Assay [6] addresses Acetylcholinesterase (Homo sapiens) (UniProt P22303). The experiment in a line: Acetylcholinesterase (AChE) small molecule antagonists: colormetric cell-based qHTS assay (AID 1347395; calls by dose curve; further: on the % scale 0 is the no-effect control and ±100 the full control effect; nearly all actives have a fitted effect of over 30% in size). A digest of the protocol:
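Homogeneous whole-cell format. SH-SY5Y cells seeded overnight, dosed with compound (30 min, 37 C, 5% CO2), then given DTNB/acetylthiocholine cocktail for 90 min at 37 C; colorimetric signal.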

Assay [7] can be described thus: Caspase-3/7 induction in CHO-K1 cells by small molecules, qHTS assay (AID 1346980). Further: on the % scale 0 is the no-effect control and ±100 the full control effect; nearly all actives have a fitted effect of over 15% in size. A digest of the protocol:
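Wild-type cells were seeded at 1,500 per well and settled 5 hr at 37 C, 5% CO2, then exposed to DMSO-dissolved compounds for 17 hr. Caspase-Glo 3/7 reagent was added, and luminescence was read after 30min at room temperature.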

Assay [8] concerns the target Nuclear receptor subfamily 1 group I member 2 (Rattus norvegicus) (UniProt Q9R1A7). Put plainly: Rat pregnane X receptor (rPXR) activation by small molecules, qHTS assay (AID 1346983). Further: on the % scale 0 is the no-effect control and ±100 the full control effect; nearly all actives have a fitted effect of over 20% in size. The following applies: rPXR luciferase reporter cells, One-Glo luminescence, 24 h; max activation: stronger effect = higher value. A digest of the protocol: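 Cell-based rPXR luciferase reporter assay, 2,000 cells per well, rested 5hr at 37 C before compound addition in DMSO, then 24 hr at 37 C. One-Glo reagent was added and luminescence read after 30 min at room temperature.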

The target of assay [9] is Nuclear receptor subfamily 1 group I member 2 (Homo sapiens) (UniProt O75469). Put plainly: CYP3A4 induction through human pregnane X receptor (PXR) by small molecules, qHTS assay (AID 1346984). Further: nearly all actives have a fitted effect of over 40% in size. Further: potency means the concentration at half of the fitted maximal effect. On activation: on the % scale 0 is the no-effect control and ±100 the full control effect. A digest of the protocol:
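DPX-2 reporter cells; 24h cpd, 37C; Luciferin-IPA 3uM final x3h; One-Glo 30 min RT; lumi read.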

For assay [10] the target is unchanged. The experiment in a line: Human pregnane X receptor (PXR) activation by small molecules, qHTS assay (AID 1346985). Further: nearly all actives have a fitted effect of over 40% in size. Further: potency means the concentration at half of the fitted maximal effect. On activation: on the % scale 0 is the no-effect control and ±100 the full control effect. A digest of the protocol: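 DPX-2 cells (HepG2 co-transfected with a PXR response element and a CYP3A4-promoter luciferase construct) were seeded at 2,000 per well, rested 5 hr at 37C, then exposed to DMSO-dissolved compounds for 24 hr. Activation was read as luciferase luminescence.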

Each structure is given as a SMILES string. A number with no mark means an inactive call. Results filed as inconclusive are left out. Activity calls are given as the source filed them. Unless noted, the call rests on the fitted dose curve; in most records, active means well fitted curve in the direction sought with a large enough effect in the repeat runs; inconclusive means weak or mixed curves; inactive means no such curve, though single readings can be large; an effect the other way counts as inactive or inconclusive.

Sequence of Nuclear receptor subfamily 1 group I member 2 (Homo sapiens) (O75469 whole entry, looked up): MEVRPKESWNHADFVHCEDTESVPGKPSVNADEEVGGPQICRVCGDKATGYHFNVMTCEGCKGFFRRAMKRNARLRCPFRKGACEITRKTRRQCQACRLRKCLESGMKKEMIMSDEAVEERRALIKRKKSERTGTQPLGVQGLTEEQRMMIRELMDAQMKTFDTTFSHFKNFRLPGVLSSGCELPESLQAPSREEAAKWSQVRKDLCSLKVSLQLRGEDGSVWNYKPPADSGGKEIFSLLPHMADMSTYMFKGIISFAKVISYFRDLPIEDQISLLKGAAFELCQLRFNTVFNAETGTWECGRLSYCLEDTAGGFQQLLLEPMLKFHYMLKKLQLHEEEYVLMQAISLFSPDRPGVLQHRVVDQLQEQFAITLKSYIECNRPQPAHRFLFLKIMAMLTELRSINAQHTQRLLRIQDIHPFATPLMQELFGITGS
Sequence of Acetylcholinesterase (Homo sapiens) (P22303 whole entry, looked up): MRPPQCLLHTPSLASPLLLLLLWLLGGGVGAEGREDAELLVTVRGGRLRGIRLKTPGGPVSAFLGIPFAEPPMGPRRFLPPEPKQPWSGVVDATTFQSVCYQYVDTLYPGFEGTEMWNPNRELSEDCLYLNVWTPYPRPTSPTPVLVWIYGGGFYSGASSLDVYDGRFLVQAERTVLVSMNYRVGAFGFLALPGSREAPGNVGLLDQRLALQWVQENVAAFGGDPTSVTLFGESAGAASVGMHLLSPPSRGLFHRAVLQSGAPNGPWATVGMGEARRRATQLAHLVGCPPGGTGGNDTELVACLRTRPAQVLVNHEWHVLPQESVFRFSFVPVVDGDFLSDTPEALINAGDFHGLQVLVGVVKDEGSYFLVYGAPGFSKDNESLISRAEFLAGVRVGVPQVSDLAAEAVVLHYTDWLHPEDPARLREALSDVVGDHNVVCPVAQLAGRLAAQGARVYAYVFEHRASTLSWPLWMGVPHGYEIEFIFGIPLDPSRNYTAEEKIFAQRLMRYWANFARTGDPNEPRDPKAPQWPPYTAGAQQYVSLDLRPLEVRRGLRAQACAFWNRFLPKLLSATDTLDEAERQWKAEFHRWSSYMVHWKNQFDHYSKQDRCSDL
Sequence of Nuclear receptor subfamily 1 group I member 2 (Rattus norvegicus) (Q9R1A7 whole entry, looked up): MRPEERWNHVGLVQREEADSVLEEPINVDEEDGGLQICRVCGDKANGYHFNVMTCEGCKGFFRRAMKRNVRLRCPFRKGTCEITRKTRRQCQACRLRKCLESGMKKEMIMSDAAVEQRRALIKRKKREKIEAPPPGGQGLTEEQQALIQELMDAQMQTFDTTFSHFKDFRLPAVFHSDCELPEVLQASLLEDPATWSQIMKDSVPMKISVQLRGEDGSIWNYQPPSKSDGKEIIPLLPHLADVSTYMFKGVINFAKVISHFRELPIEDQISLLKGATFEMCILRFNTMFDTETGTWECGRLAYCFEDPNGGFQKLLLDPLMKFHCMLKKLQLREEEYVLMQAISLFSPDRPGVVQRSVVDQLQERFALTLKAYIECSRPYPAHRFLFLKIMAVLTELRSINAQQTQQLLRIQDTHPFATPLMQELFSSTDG

For the compound `CCCCCCCCCCCCCC[P+](CCCCCC)(CCCCCC)CCCCCC` (tested in a mixture with another compound), the Potency in [1] was 3.86 µM (active); in assay [2], 19.3 µM (active); in assay [3], 4.33 µM (active); in [4] it was 24.3 µM (active); in [5], 2.17 µM (active). In addition, the Potency entry in assay [6] is “inactive”.

In the case of `CC(Cc1ccc(C(C)(C)C)cc1)CN1C[C@@H](C)O[C@@H](C)C1` (some centres undefined), the Potency entry in assay [1], in [2], in assay [7], in assay [4] and in [6] was “inactive” throughout. Moreover, the Potency in assay [5] is 30.6 µM (active).

Take `CC(=O)O[C@H]1CC[C@@]2(C)C(=CC[C@@H]3[C@@H]2CC[C@]2(C)C(=O)CC[C@@H]32)C1`: the Potency entry in assay [1], in [2], in assay [7], in assay [4], in assay [9] and in assay [10] was “inactive” in each case. Besides, in [6], the Potency entry was “inactive”. Moreover, the Potency in assay [5] is 54.5 µM (active). In addition, the max activation in assay [8] was -1.42%.

With `O=C(CCl)Nc1ccccc1`, the Potency in assay [1] was 61.1 µM (active); in assay [3] it was 54.5 µM (active). The Potency result in assay [2], in assay [7] and in assay [6] was “inactive” throughout.

As for `CCOC(=O)C1(c2ccccc2)CCN(CCC(C#N)(c2ccccc2)c2ccccc2)CC1`, the Potency entry in [1], in assay [2], in assay [7], in [4] and in [6] was “inactive” in each case. Further, the Potency was 3.35 µM (active) in [5], 1.41 µM (active) in assay [9] and 1.12 µM (active) in assay [10].
